The results in this text go back to the supplement of paper PMC13380429.

Structures are written as SMILES.

The test system of assay [1] is Vero E6 infected with SARS-CoV-2. In words: morphology score (similarity to uninfected cells); higher = more like uninfected cells. The settings on record: 24 h.
For assay [2] the test system is unchanged. The experiment in a line: SARS-CoV-2 infection rate relative to infected DMSO; higher = more infection, active = 60 or less. The following applies: 24 h.

Take `CC(=O)Nc1ccc(C(=O)Nc2ccccc2N)cc1` [tacedinaline] (0.833333 µM): the morphology score in assay [1] was -0.0863. Moreover, the SARS-CoV-2 infection rate in assay [2] is 110% (inactive).

In assay [1], `O=C(Nc1ccccc1)c1cc([N+](=O)[O-])ccc1Cl` (10 µM) yielded a morphology score of 0.103. Also, the SARS-CoV-2 infection rate in assay [2] is 94.5% (inactive).

Turning to `CC(C)/N=c1\cc2n(-c3ccc(Cl)cc3)c3ccccc3nc-2cc1Nc1ccc(Cl)cc1` [clofazimine] (10 µM), the morphology score in assay [1] amounted to 0.422. For the same molecule, in assay [2], the SARS-CoV-2 infection rate was 64% (inactive).

With `O=C(O)CCc1ccc(NCc2cccc(Oc3ccccc3)c2)cc1` (10 µM), the morphology score in assay [1] is -0.132. Also, the SARS-CoV-2 infection rate in assay [2] was 116% (inactive).

In the case of `CCOC(=O)CNC(=O)[C@@H]1CCCN1C(=O)Cc1ccccc1` (10 µM), in assay [1], the morphology score was -0.0562. Also, the SARS-CoV-2 infection rate in assay [2] was 104% (inactive).

In assay [1], `CC(=O)NC[C@H]1CN(c2ccc(N3CCN(C(=O)CO)CC3)c(F)c2)C(=O)O1` [eperezolid] (10 µM) registered a morphology score of 0.0417. For the same molecule, in assay [2], the SARS-CoV-2 infection rate is 112% (inactive).

Take `CCCCCCCCCCCCCC(=O)OC(C)C` [isopropyl-myristate] (10 µM): the morphology score in assay [1] came to 0.235. The SARS-CoV-2 infection rate in assay [2] is 95.5% (inactive).

Take `c1cc2c(cc1C1CCCCC1)c1c3n2CCNC3CCC1` (stereo not given) [tetrindole] (0.833333 µM): the morphology score in assay [1] was -6.12e-06. Further, the SARS-CoV-2 infection rate in assay [2] was 108% (inactive).

For the molecule `CC(C)=CCC[C@]1(C)C=Cc2c(O)c3c(c(CC=C(C)C)c2O1)O[C@]12C(=C[C@@H]4C[C@H]1C(C)(C)O[C@@]2(C/C=C(/C)C(=O)O)C4=O)C3=O` [gambogic-acid] (10 µM), the morphology score in assay [1] stood at 0.0235. Besides, the SARS-CoV-2 infection rate in assay [2] is 106% (inactive).

On to `Cc1cc(O)cc2c1O[C@](C)(CCC[C@H](C)CCC[C@H](C)CCCC(C)C)CC2` [D-delta-tocopherol] (10 µM), for which the morphology score in assay [1] was -0.14. For the same molecule, in assay [2], the SARS-CoV-2 infection rate is 112% (inactive).

Take `c1ccc(C(NCc2cccnc2)(c2ccccc2)c2ccccc2)cc1` (10 µM): the morphology score in assay [1] was -0.069. The SARS-CoV-2 infection rate in assay [2] was 104% (inactive).

In the case of `C(#CCN1CCCC1)CN1CCCC1` [tremorine] (10 µM), the morphology score in assay [1] turned out to be 0.107. The SARS-CoV-2 infection rate in assay [2] was 96% (inactive).

For `O=C1C=Cc2cc(Br)ccc2C1=O` [bonaphthone] (10 µM), the morphology score in assay [1] was -0.0263. Moreover, the SARS-CoV-2 infection rate in assay [2] is 103% (inactive).

`[Cl][Ru-]([Cl])([Cl])[Cl].[Na+].c1ccc2[nH]ncc2c1.c1ccc2[nH]ncc2c1` (10 µM): the morphology score in assay [1] amounted to 0.443. Besides, the SARS-CoV-2 infection rate in assay [2] is 43% (active).

For the molecule `CC(=O)N(OCc1ccccc1)[C@@H]1c2cc(C#N)ccc2OC(C)(C)[C@H]1O` (10 µM), the morphology score in assay [1] came to 0.159. The SARS-CoV-2 infection rate in assay [2] was 97.5% (inactive).

The molecule `O=c1cc(N2CCOCC2)oc2c1ccc1ccccc12` (10 µM) showed a morphology score in assay [1] of 0.258. The SARS-CoV-2 infection rate in assay [2] is 110% (inactive).

`O=C(O)CCCC[C@@H]1CCSS1` [thioctic-acid] (10 µM) showed a morphology score in assay [1] of 0.0028. Besides, the SARS-CoV-2 infection rate in assay [2] was 106% (inactive).

In assay [1], `O=C1CN(/N=C/c2ccc(-c3ccc([N+](=O)[O-])cc3)o2)C(=O)N1` [dantrolene] (10 µM) returned a morphology score of 0.0672. Moreover, the SARS-CoV-2 infection rate in assay [2] was 110% (inactive).

Regarding `O=C(NC1(c2ccccc2)CC1)c1c(CN2CCC(N3CCCCC3)CC2)c(-c2cccc(C(F)(F)F)c2)nc2cc(Br)ccc12` (0.833333 µM), the morphology score in assay [1] is -0.235. Further, the SARS-CoV-2 infection rate in assay [2] is 112% (inactive).

In assay [1], `Cc1cc(C)nc(SCC(=O)Nc2ncc(Cc3cccc4ccccc34)s2)n1` (10 µM) showed a morphology score of 0.211. For the same molecule, in assay [2], the SARS-CoV-2 infection rate was 96.5% (inactive).

In assay [1], `C[S+]([O-])CCCCN=C=S` (stereo not given) [sulforaphane] (10 µM) displayed a morphology score of 0.924. In assay [2], the SARS-CoV-2 infection rate is 6.5% (active).

With `COC(=O)c1ccc(O)cc1` [methylparaben] (10 µM), in assay [1], the morphology score is -0.112. For the same molecule, the SARS-CoV-2 infection rate in assay [2] was 114% (inactive).

With `CC(=O)OCC1=C(C(=O)O)N2C(=O)[C@@H](NC(=O)CSc3ccncc3)[C@H]2SC1` [cephapirin] (10 µM), the morphology score in assay [1] is -0.142. Further, the SARS-CoV-2 infection rate in assay [2] is 93.5% (inactive).

As to `CC(C)(C)NC(=O)N[C@H](C(=O)N1C[C@H]2[C@@H]([C@H]1C(=O)NC(CC1CCC1)C(=O)C(N)=O)C2(C)C)C(C)(C)C` (stereo not given in full) [boceprevir] (10 µM), the morphology score in assay [1] was 0.133. For the same molecule, in assay [2], the SARS-CoV-2 infection rate was 113% (inactive).

In assay [1], `O=P(O)(O)CN(CCN(CP(=O)(O)O)CP(=O)(O)O)CP(=O)(O)O` (10 µM) yielded a morphology score of 0.137. Moreover, the SARS-CoV-2 infection rate in assay [2] was 104% (inactive).

In the case of `CC(=O)c1ccc(NS(C)(=O)=O)c(Oc2ccc(F)cc2F)c1` (10 µM), the morphology score in assay [1] was found to be 0.115. In addition, the SARS-CoV-2 infection rate in assay [2] was 92.5% (inactive).

Take `Oc1ccc2c3c1O[C@H]1c4[nH]c5ccccc5c4C[C@@]4(O)[C@@H](C2)N(CC2CC2)CC[C@]314` [naltrindole] (10 µM): the morphology score in assay [1] was -0.0968. Besides, in assay [2], the SARS-CoV-2 infection rate was 106% (inactive).

Consider `CCCC(C)C1(CC)C(=O)NC(=S)NC1=O` (stereo not given) [thiopental] (10 µM), for which the morphology score in assay [1] was found to be 0.132. In assay [2], the SARS-CoV-2 infection rate was 110% (inactive).

As to `CCN(CC)Cc1cc(Nc2ccnc3cc(Cl)ccc23)ccc1O` [amodiaquine] (10 µM), the morphology score in assay [1] is 0.839. Further, the SARS-CoV-2 infection rate in assay [2] is 17.5% (active).

For `COc1ccc(C(=O)C2CCN(CC(=O)N(Cc3nc4c(c(=O)[nH]3)COCC4)CC3CC3)CC2)cc1` (10 µM), the morphology score in assay [1] is 0.165. Moreover, the SARS-CoV-2 infection rate in assay [2] was 102% (inactive).
